Data reported in the supplement of paper PMC6555819.

Legend:
Test in all cases: PBM binding z-score (relative to random genomic background probes); higher = stronger binding; sequences stand for … in GC…GCGATTGACAGCGTAGAATGAAGG
[1] = system: FXR:RXRa (NR concentration 270 nM, RXRa partner concentration 90 nM)
Summary of the method: (§1)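 Custom Agilent 4×180K protein-binding microarrays carried double-stranded probes. Their 34-nt variable regions held direct-repeat seeds, single-nucleotide variants, half-site ablations and random human genomic background sequences. Arrays were incubated 1 h with ligand-free nuclear receptor dimers in PBS pH 7.4, 2% milk, 0.02% Triton X-100, 1 mM DTT, 0.2 mg/mL BSA and 0.4 mg/ml salmon testes DNA. Antibodies against each partner (one per run) detected binding, and scanned fluorescence was regression-normalized. Binding z-scores use random background probes as reference.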

[2] = system: LXRa:RXRa (NR concentration 270 nM, RXRa partner concentration 90 nM)
Summary of the method: as §1

[3] = system: LXRa homodimer (NR concentration 270 nM)
Summary of the method: as §1

[4] = system: LXRb homodimer (NR concentration 270 nM)
Summary of the method: as §1

[5] = system: PPARg:RXRa 270nM:90nM, anti-RXR (NR concentration 270 nM, RXRa partner concentration 90 nM)
Summary of the method: as §1

[6] = system: PPARg:RXRa 30nM:10nM, anti-RXR (NR concentration 30 nM, RXRa partner concentration 10 nM)
Summary of the method: as §1

[7] = system: PPARg:RXRa 90nM:30nM, anti-RXR (NR concentration 90 nM, RXRa partner concentration 30 nM)
Summary of the method: as §1

[8] = system: PPARg:RXRa DBDmut IVT, anti-RXR (DBD mutation: RXRa K156A/R161A, NR concentration 270 nM, RXRa partner concentration 90 nM)
Summary of the method: as §1

[9] = system: PPARg:RXRa IVT, anti-PPARg (NR concentration 270 nM, RXRa partner concentration 90 nM)
Summary of the method: as §1

[10] = system: PPARg DBDmut:RXRa IVT, anti-PPARg (DBD mutation: PPARg1 K132A/R137A, NR concentration 270 nM, RXRa partner concentration 90 nM)
Summary of the method: as §1

[11] = system: PPARg DBDmut IVT, anti-PPARg (DBD mutation: PPARg1 K132A/R137A, NR concentration 270 nM)
Summary of the method: as §1

[12] = system: PPARg homodimer (NR concentration 180 nM)
Summary of the method: as §1

[13] = system: PXR homodimer (NR concentration 270 nM)
Summary of the method: as §1

[14] = system: RARa homodimer (NR concentration 270 nM)
Summary of the method: as §1

[15] = system: RARb homodimer (NR concentration 270 nM)
Summary of the method: as §1

[16] = system: PPARa:RXRa (NR concentration 270 nM, RXRa partner concentration 90 nM)
Summary of the method: as §1

[17] = system: PPARg:RXRa (NR concentration 180 nM, RXRa partner concentration 90 nM)
Summary of the method: as §1

[18] = system: PXR:RXRa (NR concentration 270 nM, RXRa partner concentration 90 nM)
Summary of the method: as §1

[19] = system: RARa:RXR (NR concentration 270 nM, RXRa partner concentration 90 nM)
Summary of the method: as §1

[20] = system: RARb:RXRa (NR concentration 270 nM, RXRa partner concentration 90 nM)
Summary of the method: as §1

Sequence	PBM binding z-score [1]	PBM binding z-score [2]	PBM binding z-score [3]	PBM binding z-score [4]	PBM binding z-score [5]	PBM binding z-score [6]	PBM binding z-score [7]	PBM binding z-score [8]	PBM binding z-score [9]	PBM binding z-score [10]	PBM binding z-score [11]	PBM binding z-score [12]	PBM binding z-score [13]	PBM binding z-score [14]	PBM binding z-score [15]	PBM binding z-score [16]	PBM binding z-score [17]	PBM binding z-score [18]	PBM binding z-score [19]	PBM binding z-score [20]
CCTGCTAGGTCAAAGGTCAGCTAAAGCAGCTCGC	7.56	6.38	2.52	1.05	10.2	11.3	12.6	5.89	7.37	3.16	2.19	7.33	0.666	3.79	4.91	–	–	–	–	–
ACTCGGATGACAAAGGTCAGAGCTACGCCAGTGA	3.55	–	1.58	0.503	5.37	3.76	5.58	0.169	2.58	0.403	0.346	3.31	0.135	1.18	3.9	4.38	4.68	3.68	4.51	4.12
TTGCCTAGGTCATTGGGCCAGTATAGTACGCATC	4.6	–	0.781	0.088	3.63	1	2.47	2.65	3.83	0.969	-0.224	0.621	-0.193	-0.65	2.92	3.86	3.36	1.67	2.13	3.79
TCGTGTAGGTTACGGGGGCATTCAGGGATGAAGA	3.84	3.76	1.21	–	6.17	4.82	5.8	5.22	6.27	–	–	3.1	2.98	1.46	2.92	–	6.02	3.98	3.71	3.34
TCTTGTAGATCAATAGAAGTTAAGAAAGTGCGCT	0.718	–	-0.154	0.0744	1.83	3.04	2.6	1.85	0.217	0.211	1.07	0.551	0.29	0.368	-0.511	0.693	-5.78e-05	0.615	0.734	0.0854
CGTCCAAGGTCAAAGGTCAATGAAGAGATGACGG	8.53	7.3	4.31	2.18	9.12	8.3	9.78	3.66	6.01	0.925	0.0116	3.92	1.95	1.95	5.56	–	10.8	7.05	8.9	6.08
TCTAGTTGGTCAAAGGTCACGCACTCGAAATGCG	6.9	6.16	4.78	1.9	10.2	12.6	12.2	3.84	6.68	3.73	2.56	6.55	1.96	4.59	5.32	6.76	12	–	–	–
CCTACGGGGCCACGAAAGGTCATTGATTCAGTGA	4.71	–	4.26	0.262	3.88	1.18	2.46	1.57	2.93	-0.766	-1.47	3.09	2.54	0.351	5.16	4.69	2.82	6.2	5.88	4.55
GGAACGAGGGCAAAGTTCATAGCATCTGTCGACG	4.26	4.95	3.9	-0.156	9.67	9.74	10.7	4.19	6.1	0.354	-0.0901	3.42	4.46	0.559	3.75	–	–	5.81	6.65	4.01
CGTCCAAGGTCTAGGTCAGTGAAAGAGACTCGAA	0.449	0.249	-0.0366	-0.741	0.357	-0.506	-0.014	0.895	1.61	-1.11	-1.28	0.763	-0.179	0.0377	2.38	1.06	-0.0446	–	0.514	2.48
TAGCCTAGGTCATTCAGGGGCCAGCATAGAAAGC	4.87	–	0.45	0.706	2.62	0.723	1.28	2.03	2.78	0.63	0.0516	1.32	-0.172	-0.134	3.42	3.89	2.37	2.37	3.95	3.92
ATATGTAGGTTAAAGGTCATTCAGGTTGGTTCGC	7.3	6.58	6.86	2.72	11	13.3	13.6	8.31	8.56	4.82	3.73	4.43	7.91	3.28	4.8	–	–	–	–	4.74
CCGACGGGGGCAAAGGTTACCATACTCAGTACGA	5.52	5.02	0.667	5.6	9.24	8.76	10.4	2.71	5.25	2.34	3.31	2.4	0.704	0.677	3.21	6.41	10	5.31	–	3.84
AGTCAAAGTTCATCTAGGTAACATAAGATATGCT	6.39	–	5.61	2.08	6.54	3.85	5.76	1.1	3.9	1.75	1.67	2.88	6.9	1.96	3.71	5.11	6.9	5.28	4.2	4.94
AGAATGAGGTTAAACGTAGATCAGGGAAGAAAGT	4.05	–	-0.194	0.141	4.04	1.87	3.12	6.01	3.75	1.56	1.02	1.3	0.319	0.469	1.19	4.4	4	1.73	2.69	2.23
ATCAAAAGGTCGAGGTGAGTATAGAGAAAGGGAA	4.62	4.01	0.533	1.32	3.94	1.51	2.81	0.945	2.79	1.63	1.54	2.27	1.09	1.57	3.28	4.75	3.37	2.86	–	4.53
CTATGTGGGTTAAGGGGGTCATTCAGTTTGAAAG	5.61	5.47	3.82	–	7.71	5.51	7.71	7.57	7.71	–	–	6.11	12.1	3.73	4.44	6.22	8.76	6.07	5.68	3.91
CAAACTAGGTCACAAAAGGTCAAAGTCGAATGAC	7.02	–	7.78	3.46	8.38	6.97	8.43	8.13	8.79	3.52	2.98	6.01	3.59	3.85	5.82	6.35	10.1	6.68	7.57	5.37
AGAATGAGGTTACTAAAGATCAGGGAAACGCTTG	1.18	–	0.111	0.0247	1.58	0.706	1.07	3.7	2.84	0.939	0.661	0.271	0.152	0.392	0.777	2.5	1.81	0.942	1.21	1.51
CCTACTGGGCCACGAAAGGCCATTGATTCAGTGA	-0.0775	–	-0.396	-0.835	1.21	-0.199	0.589	5.23	5.01	-0.487	-0.189	0.0675	-0.378	-0.712	1.36	0.948	1.34	0.149	0.18	1.18
TCGAGTAGGTCACGGGGGCATTCAGGGATGAAGA	6.7	5.3	1.07	–	7.99	5.9	7.7	6.73	7.67	–	–	3.98	1.77	1.36	4.32	6.09	9.41	4.92	5.53	4.66
ACTAGTTGGTCAGCTGAGGTCACACCCAATTCGG	2.83	–	2.07	0.443	2.06	0.239	1.19	1.35	2.55	1.1	0.595	2.35	1.25	0.354	4.33	3.46	1.54	5.14	4.27	3.57
TAGCCTAGGTCATTCAGGGGCAAGTATAGAAAGC	5.65	–	2.15	1.41	2.67	0.449	1.87	1.93	3.07	0.118	0.778	1.7	0.783	0.682	3.46	3.84	2.47	5.54	3.46	3.81
CCTTACGGGTCACGAGGTTGTAGCACGACGAGCG	6.87	–	0.0323	-0.413	6.12	3.32	5.08	4	4.99	1.56	-0.374	3.19	-0.0862	0.412	3.53	5.73	6.48	3.92	5.55	4.42
CTATGTAGGTTAGGGGGGTCATTCAGTTTGAAAG	5.78	5.66	3.89	–	7	5.35	7.07	6.54	6.9	–	–	4.93	11.2	3.17	4.06	5.95	9.03	6.22	5.88	4.13
AGAATGAGATTACCAAAGATCAGGGAAACGCTTG	-0.562	–	-0.342	-0.574	-0.216	-0.00239	0.0878	-0.34	-0.595	0.561	0.0997	-0.0322	-0.0511	-0.0131	-0.938	-0.285	0.538	-0.245	-0.182	-0.301
ATATGTAGGTTGGGGTCATTCAGAAAGTAGGGAA	5.99	5.41	2.32	4.74	6.09	3.16	5.4	3.81	4.46	–	2.36	3.59	3.64	3.34	4.06	–	7.05	6.18	6.42	3.75
ATATGTAGGATAGCTGGGGTCATTCAGACTAGGC	3.09	–	1.63	1.33	3.01	1.01	2.38	3.17	2.82	0.891	1.52	5.47	2.24	1.21	3.16	4.6	2.42	5.76	5.49	2.54
